# Data reported in article PMC8384837, “Expanding the binding specificity for RNA recognition by a PUF domain”.
# Numbering of substitutions follows the chain as printed.
# Key:
# Test in all cases: yeast three-hybrid, YBZ-1, SC-Leu-His + 0.5 mM 3-AT, 4 days
# Details in all cases: tags: N-Gal4 AD-HA kept; label: inside an RPR1-promoter hybrid RNA with tandem MS2 sites; ssRNA
# PUM1 PUF domain R1-CCK = PUM1 PUF domain R1-CCK (Homo sapiens, UniProt Q14671 828-1176, S863C;R864C;Q867K)
# Outline: (§1)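 Sequencing with Illumina followed PCR amplification of the repeat regions from transformants grown four days on SC-Leu (input) or SC-Leu-His + 0.5 mM 3-AT (selection). The transformants were strain YBZ-1 with a LexA–MS2 coat fusion and a HIS3 reporter, carrying Pumilio-1 PUF domain libraries and matching RNA elements. The interaction score is the log change in variant frequency from input to selection, computed in log2 with a pseudocount of 1 for absent variants.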
# PUM1 PUF domain R5-TRS = PUM1 PUF domain R5-TRS (Homo sapiens, UniProt Q14671 828-1176, C1007T;Q1011S)
# Outline: as §1
# PUM1 PUF domain R3-VFW = PUM1 PUF domain R3-VFW (Homo sapiens, UniProt Q14671 828-1176, C935V;R936F;Q939W)
# Outline: as §1
# PUM1 PUF domain R3-RTK = PUM1 PUF domain R3-RTK (Homo sapiens, UniProt Q14671 828-1176, C935R;R936T;Q939K)
# Outline: as §1
# PUM1 PUF domain R3-PWG = PUM1 PUF domain R3-PWG (Homo sapiens, UniProt Q14671 828-1176, C935P;R936W;Q939G)
# Outline: as §1
# PUM1 PUF domain R3-TRA = PUM1 PUF domain R3-TRA (Homo sapiens, UniProt Q14671 828-1176, C935T;Q939A)
# Outline: as §1
# PUM1 PUF domain R3-AWG = PUM1 PUF domain R3-AWG (Homo sapiens, UniProt Q14671 828-1176, C935A;R936W;Q939G)
# Outline: as §1
# PUM1 PUF domain R4-PHT = PUM1 PUF domain R4-PHT (Homo sapiens, UniProt Q14671 828-1176, N971P;Q975T)
# Outline: as §1
# PUM1 PUF domain R4-GRG = PUM1 PUF domain R4-GRG (Homo sapiens, UniProt Q14671 828-1176, N971G;H972R;Q975G)
# Outline: as §1
# PUM1 PUF domain R8-RHK = PUM1 PUF domain R8-RHK (Homo sapiens, UniProt Q14671 828-1176, N1122R;Y1123H;Q1126K)
# Outline: as §1
# PUM1 PUF domain R6-CFM = biological target: T1, PUM1 PUF domain R6-CFM (Homo sapiens, UniProt Q14671 828-1176, N1043C;Y1044F;Q1047M)
# T1 sequence: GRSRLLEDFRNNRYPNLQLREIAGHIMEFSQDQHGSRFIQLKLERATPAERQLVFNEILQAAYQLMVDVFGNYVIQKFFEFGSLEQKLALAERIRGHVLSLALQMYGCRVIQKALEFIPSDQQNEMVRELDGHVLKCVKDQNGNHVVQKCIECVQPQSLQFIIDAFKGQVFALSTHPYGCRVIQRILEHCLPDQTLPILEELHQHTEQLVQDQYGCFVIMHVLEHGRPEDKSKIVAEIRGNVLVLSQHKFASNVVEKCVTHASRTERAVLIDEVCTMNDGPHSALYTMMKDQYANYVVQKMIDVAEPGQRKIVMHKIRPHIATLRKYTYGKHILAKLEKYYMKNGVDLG
# Outline: as §1
# PUM1 PUF domain R3-LYM = PUM1 PUF domain R3-LYM (Homo sapiens, UniProt Q14671 828-1176, C935L;R936Y;Q939M)
# Outline: as §1
# PUM1 PUF domain R8-NFV = PUM1 PUF domain R8-NFV (Homo sapiens, UniProt Q14671 828-1176, Y1123F;Q1126V)
# Outline: as §1
# PUM1 PUF domain R8-RFC = PUM1 PUF domain R8-RFC (Homo sapiens, UniProt Q14671 828-1176, N1122R;Y1123F;Q1126C)
# Outline: as §1
# PUM1 PUF domain R6-GRQ = biological target: T2, PUM1 PUF domain R6-GRQ (Homo sapiens, UniProt Q14671 828-1176, N1043G;Y1044R)
# T2 sequence: T1 sequence with C216G, F217R, M220Q
# Outline: as §1
# PUM1 PUF domain R8-KFS = PUM1 PUF domain R8-KFS (Homo sapiens, UniProt Q14671 828-1176, N1122K;Y1123F;Q1126S)
# Outline: as §1
# PUM1 PUF domain R5-PLK = PUM1 PUF domain R5-PLK (Homo sapiens, UniProt Q14671 828-1176, C1007P;R1008L;Q1011K)
# Outline: as §1
# PUM1 PUF domain R1-KYI = PUM1 PUF domain R1-KYI (Homo sapiens, UniProt Q14671 828-1176, S863K;R864Y;Q867I)
# Outline: as §1
# PUM1 PUF domain R7-LNA = PUM1 PUF domain R7-LNA (Homo sapiens, UniProt Q14671 828-1176, S1079L;E1083A)
# Outline: as §1
# PUM1 PUF domain R7-GGR = PUM1 PUF domain R7-GGR (Homo sapiens, UniProt Q14671 828-1176, S1079G;N1080G;E1083R)
# Outline: as §1
sequence,measurement,setting,value
GGCUAGAACUAGUGGAUCCCCCGGCGCCCGGCGGCUCGAGCCCGGGUAAGUGUAAAUUGUCUGCAUGCCGCCGGGCGCCAUGCCUGCAGGUCGACUCUAGAAAACAUG,binding signal,PUM1 PUF domain R1-CCK,2.6 log2 enrichment (interaction score)
GGCUAGAACUAGUGGAUCCCCCGGCGCCCGGCGGCUCGAGCCCGGGUAAGUGUGAAUAGUCUGCAUGCCGCCGGGCGCCAUGCCUGCAGGUCGACUCUAGAAAACAUG,binding signal,PUM1 PUF domain R5-TRS,2.97 log2 enrichment (interaction score)
GGCUAGAACUAGUGGAUCCCCCGGCGCCCGGCGGCUCGAGCCCGGGUAAGUGUAAUUAGUCUGCAUGCCGCCGGGCGCCAUGCCUGCAGGUCGACUCUAGAAAACAUG,binding signal,PUM1 PUF domain R3-VFW,5.01 log2 enrichment (interaction score)
same,binding signal,PUM1 PUF domain R3-RTK,4.87 log2 enrichment (interaction score)
same,binding signal,PUM1 PUF domain R3-PWG,2.22 log2 enrichment (interaction score)
same,binding signal,PUM1 PUF domain R3-TRA,0.43 log2 enrichment (interaction score)
same,binding signal,PUM1 PUF domain R3-AWG,0.35 log2 enrichment (interaction score)
GGCUAGAACUAGUGGAUCCCCCGGCGCCCGGCGGCUCGAGCCCGGGUAAGUGUACAUAGUCUGCAUGCCGCCGGGCGCCAUGCCUGCAGGUCGACUCUAGAAAACAUG,binding signal,PUM1 PUF domain R4-PHT,2.45 log2 enrichment (interaction score)
same,binding signal,PUM1 PUF domain R4-GRG,0.59 log2 enrichment (interaction score)
GGCUAGAACUAGUGGAUCCCCCGGCGCCCGGCGGCUCGAGCCCGGGUAAGUGUAUAUAGUCUGCAUGCCGCCGGGCGCCAUGCCUGCAGGUCGACUCUAGAAAACAUG,binding signal,PUM1 PUF domain R4-GRG,2.09 log2 enrichment (interaction score)
GGCUAGAACUAGUGGAUCCCCCGGCGCCCGGCGGCUCGAGCCCGGGUAAGGGUAAAUAGUCUGCAUGCCGCCGGGCGCCAUGCCUGCAGGUCGACUCUAGAAAACAUG,binding signal,PUM1 PUF domain R8-RHK,3.54 log2 enrichment (interaction score)
GGCUAGAACUAGUGGAUCCCCCGGCGCCCGGCGGCUCGAGCCCGGGUAAGUGUAAAUAGUCUGCAUGCCGCCGGGCGCCAUGCCUGCAGGUCGACUCUAGAAAACAUG,binding signal,PUM1 PUF domain R4-PHT,6.07 log2 enrichment (interaction score)
same,binding signal,PUM1 PUF domain R6-CFM,3.02 log2 enrichment (interaction score)
same,binding signal,PUM1 PUF domain R3-LYM,4.11 log2 enrichment (interaction score)
same,binding signal,PUM1 PUF domain R8-RHK,2.95 log2 enrichment (interaction score)
same,binding signal,PUM1 PUF domain R5-TRS,2.85 log2 enrichment (interaction score)
same,binding signal,PUM1 PUF domain R3-VFW,4.87 log2 enrichment (interaction score)
same,binding signal,PUM1 PUF domain R3-PWG,4.24 log2 enrichment (interaction score)
same,binding signal,PUM1 PUF domain R8-NFV,3.02 log2 enrichment (interaction score)
same,binding signal,PUM1 PUF domain R3-TRA,3.6 log2 enrichment (interaction score)
same,binding signal,PUM1 PUF domain R3-AWG,3.6 log2 enrichment (interaction score)
same,binding signal,PUM1 PUF domain R4-GRG,5.19 log2 enrichment (interaction score)
same,binding signal,PUM1 PUF domain R8-RFC,4.53 log2 enrichment (interaction score)
same,binding signal,PUM1 PUF domain R6-GRQ,3.49 log2 enrichment (interaction score)
GGCUAGAACUAGUGGAUCCCCCGGCGCCCGGCGGCUCGAGCCCGGGUAAGCGUAAAUAGUCUGCAUGCCGCCGGGCGCCAUGCCUGCAGGUCGACUCUAGAAAACAUG,binding signal,PUM1 PUF domain R8-KFS,3.24 log2 enrichment (interaction score)
same,binding signal,PUM1 PUF domain R8-RHK,3.29 log2 enrichment (interaction score)
same,binding signal,PUM1 PUF domain R8-RFC,5.87 log2 enrichment (interaction score)
GGCUAGAACUAGUGGAUCCCCCGGCGCCCGGCGGCUCGAGCCCGGGUAAGUGUUAAUAGUCUGCAUGCCGCCGGGCGCCAUGCCUGCAGGUCGACUCUAGAAAACAUG,binding signal,PUM1 PUF domain R5-PLK,2.84 log2 enrichment (interaction score)
same,binding signal,PUM1 PUF domain R5-TRS,3.03 log2 enrichment (interaction score)
GGCUAGAACUAGUGGAUCCCCCGGCGCCCGGCGGCUCGAGCCCGGGUAAGUGUAAGUAGUCUGCAUGCCGCCGGGCGCCAUGCCUGCAGGUCGACUCUAGAAAACAUG,binding signal,PUM1 PUF domain R3-PWG,2.38 log2 enrichment (interaction score)
same,binding signal,PUM1 PUF domain R3-TRA,0.89 log2 enrichment (interaction score)
same,binding signal,PUM1 PUF domain R3-AWG,0.66 log2 enrichment (interaction score)
GGCUAGAACUAGUGGAUCCCCCGGCGCCCGGCGGCUCGAGCCCGGGUAAGUGUAAAUCGUCUGCAUGCCGCCGGGCGCCAUGCCUGCAGGUCGACUCUAGAAAACAUG,binding signal,PUM1 PUF domain R1-KYI,4.65 log2 enrichment (interaction score)
GGCUAGAACUAGUGGAUCCCCCGGCGCCCGGCGGCUCGAGCCCGGGUAAGUUUAAAUAGUCUGCAUGCCGCCGGGCGCCAUGCCUGCAGGUCGACUCUAGAAAACAUG,binding signal,PUM1 PUF domain R7-LNA,4.5 log2 enrichment (interaction score)
same,binding signal,PUM1 PUF domain R7-GGR,3.28 log2 enrichment (interaction score)
